{"source": "the supplement of paper PMC10941209", "note": "A number with no mark means an inactive call."}
{"system": "Toxoplasma gondii RH 2F1 tachyzoites (intracellular in HFF)", "experiment": "parasite survival relative to DMSO control; higher = less antiparasitic activity, active = 20 or less", "details": "1 µM; 72 h", "experimental": "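Primary single-dose screen of the MMV Pandemic Response Box at 1 uM against T. gondii RH-2F1 (beta-galactosidase) tachyzoites in HFF cells, 72 h at 37 C. Parasite growth read by CPRG absorbance at 570 nm and normalised to DMSO-treated infected controls (% survival); pyrimethamine was the reference drug. The paper calls at least 80% inhibition a hit.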"}
{"smiles": "CSC[C@H]1CN(Cc2c[nH]c3c(N)ncnc23)C[C@@H]1O", "parasite survival": "45.9%"}
{"smiles": "N[C@H](CCC(=O)N[C@@H](Cc1c[nH]c2ccccc12)C(=O)O)C(=O)O", "parasite survival": "84.2%"}
{"smiles": "O=C(/C(=C/c1ccc(Cl)cc1Cl)n1ccnc1)c1ccc(Cl)cc1", "parasite survival": "10.2% (active)"}
{"smiles": "O=C(NCc1ncc(C(F)(F)F)cc1Cl)c1c(Cl)cccc1Cl", "parasite survival": "45.4%"}
{"smiles": "CN(C)CC(=O)Nc1ccc2[nH]c(=O)c3ccccc3c2c1", "parasite survival": "55.3%"}
{"smiles": "O=C(Nc1nnc(-c2ccc(Cl)cc2)o1)c1nc2ccccc2s1", "parasite survival": "62.5%"}
{"smiles": "NCc1ccc(S(N)(=O)=O)cc1", "parasite survival": "84.2%"}
{"smiles": "Oc1c(C(Nc2nc3ccccc3s2)c2ccc(OC(F)F)cc2)ccc2cccnc12", "note": "(stereo not given)", "parasite survival": "4.28% (active)"}
{"smiles": "CCCCc1ccc(S(=O)(=O)Nc2cc(C)on2)cc1", "parasite survival": "39.1%"}
{"smiles": "CCc1ccccc1OCCN1CCCCCC1", "parasite survival": "47.2%"}
{"smiles": "CCN1CCN(Cc2nc3ccc([N+](=O)[O-])cc3c(=O)n2-c2ccccc2F)CC1", "parasite survival": "59.6%"}
{"smiles": "O=C(c1ccc(F)cc1)N1CCN2C(=O)c3ccccc3C12c1ccccc1", "note": "(stereo not given)", "parasite survival": "64.9%"}
{"smiles": "O=S(=O)(Nc1ccc(O)cc1)c1cccc2cccnc12", "parasite survival": "64.4%"}
{"smiles": "CC(Oc1ccc(Cl)cc1Cl)C(=O)NCc1ccc2c(c1)OCO2", "note": "(stereo not given)", "parasite survival": "31.2%"}
{"smiles": "CC1CN(c2ncnc3c2c(-c2ccccc2)cn3-c2ccc(F)cc2)CC(C)O1", "note": "(stereo not given)", "parasite survival": "34.4%"}
{"smiles": "COc1ccccc1CN[C@H]1C2CCN(CC2)[C@H]1C(c1ccccc1)c1ccccc1", "parasite survival": "37.5%"}
{"smiles": "COC(=O)Nc1nc2ccccc2[nH]1", "parasite survival": "53%"}
{"smiles": "O=C(O)c1ccc(-n2nc(-c3ccccc3O)nc2-c2ccccc2O)cc1", "parasite survival": "25.7%"}
{"smiles": "c1cc(CN2CCCNCCNCCCNCC2)ccc1CN1CCCNCCNCCCNCC1", "parasite survival": "91.5%"}
{"smiles": "Clc1ccc(Cn2c(CN3CCCC3)nc3ccccc32)cc1", "parasite survival": "42.2%"}
{"smiles": "C=C(C)[C@@H]1CC[C@]2(C(=O)O)CC[C@]3(C)[C@H](CC[C@@H]4[C@@]5(C)CC[C@H](O)C(C)(C)[C@@H]5CC[C@]43C)[C@@H]12", "parasite survival": "46.6%"}
{"smiles": "N#C/C(=C1/SC[C@H](c2ccc(Cl)cc2Cl)S1)n1ccnc1", "parasite survival": "41.2%"}
{"smiles": "O=C(Nc1ccccc1)N(Cc1cc(Br)ccc1O)c1ccc(F)cc1", "parasite survival": "21.3%"}
{"smiles": "C[C@H]1[C@@H](c2cccc(C(F)(F)F)c2)OC(=O)N1C(=O)NCc1cncc2ccccc12", "parasite survival": "40.6%"}
{"smiles": "CC(C)Oc1ccc(-c2nc(-c3cccc4c3CC[C@@H]4NCCO)no2)cc1C#N", "parasite survival": "41.9%"}
{"smiles": "O=C1C=C(c2ccccc2)S(=O)(=O)c2ccccc21", "parasite survival": "44.4%"}
{"smiles": "COc1ccc(SCC(=O)N2c3ccccc3Sc3ccccc32)cc1", "parasite survival": "47.4%"}
{"smiles": "CC(C)(C)NC(=O)[C@@H]1CN(Cc2cnc3occc3c2)CCN1C[C@@H](O)C[C@@H](Cc1ccccc1)C(=O)N[C@H]1c2ccccc2C[C@H]1O", "parasite survival": "58.1%"}
{"smiles": "OC1O[C@H](CSc2ccc(F)cc2)[C@@H](O)[C@H]1O", "note": "(stereo not given in full)", "parasite survival": "49.9%"}
{"smiles": "O=S(=O)(NCB(O)O)c1cc2c(Cl)ccc(Cl)c2s1", "parasite survival": "54.4%"}
{"smiles": "COc1cc(Cc2cnc(N)nc2N)cc(OC)c1OC", "parasite survival": "52.6%"}
{"smiles": "CCc1cc(CCC(=O)Nc2ccccc2O)c(O)nc1C", "parasite survival": "70.1%"}
{"smiles": "COC(=O)Nc1nc2cc([S+]([O-])c3ccccc3)ccc2[nH]1", "note": "(stereo not given)", "parasite survival": "59.2%"}
{"smiles": "Cc1ccc(N2CCC(CCOc3ccc(S(C)(=O)=O)cc3)CC2)nn1", "parasite survival": "73.2%"}
{"smiles": "Cc1c[nH]c(=O)nc1NCc1ccccc1", "parasite survival": "49.9%"}
{"smiles": "CCCc1ccc(-c2cc3cn([C@H]4C[C@H](O)[C@@H](CO)O4)c(=O)nc3o2)cc1", "parasite survival": "61.6%"}
{"smiles": "Cc1ccc(Oc2ccccc2-c2csc(N=C3NCCCN3)n2)c(C)c1", "parasite survival": "30.1%"}
{"smiles": "CCc1ccc(C2CC(C(F)(F)F)n3ncc(C(=O)NCc4ccc(OC)cc4)c3N2)cc1", "note": "(stereo not given)", "parasite survival": "25.4%"}
{"smiles": "CCc1cc(O)c(Oc2cccnc2N)cc1F", "parasite survival": "44.6%"}
{"smiles": "CC(=O)N[C@H](C)C(=O)N[C@H](Cc1ccccc1)C(=O)O", "parasite survival": "61.2%"}
